Holding throughout (experiment): NCI-60 one-dose screen, 48 h (100 = growth as untreated, 0 = no growth, -100 = all killed)
Holding throughout (conditions): 10 µM unless noted

Assay [1] relates to K-562 leukemia.
Assay [2] concerns MDA-MB-231 breast.
The subject of assay [3] is SF-268 CNS.
Assay [4] has as its system SF-295 CNS.
The subject of assay [5] is SF-539 CNS.
The subject of assay [6] is UACC-257 melanoma.
For assay [7], the system named is M14 melanoma.
For assay [8], the system named is HCT-15 colon.
The subject of assay [9] is HT29 colon.
For assay [10], the system named is SNB-75 CNS.
For assay [11], the system named is SNB-19 CNS.
For assay [12], the system named is U251 CNS.
For assay [13], the system named is PC-3 prostate.
The test system of assay [14] is SK-MEL-5 melanoma.
In assay [15] the test system is SK-MEL-28 melanoma.
Assay [16] deals with SK-MEL-2 melanoma.
Assay [17] relates to LOX IMVI melanoma.
The subject of assay [18] is RXF 393 renal.
Assay [19] deals with UACC-62 melanoma.
Assay [20] deals with MALME-3M melanoma.

Structures are written as SMILES. This is part of a sample that, as a whole, favours compounds with a hit. Of some 83,000 tested, about 20% had one in any assay.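 Percent growth is the endpoint: 0 to 100 indicates growth inhibition (40 means 60% inhibition), 0 means no net growth, and negative values indicate cell death.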 A number with no mark means an inactive call. Active and inactive are the calls of the source. The calls were made as follows: active = growth percent below 10; inactive = the rest.

Regarding `O=C(Nc1nc(-c2ccc(Cl)cc2)cs1)c1cc(O)c(O)c(O)c1`, the growth is 7.99% (active) in [1]; 36% in [2]; 26.7% in assay [3]; 31.2% in assay [4]; 5.36% (active) in assay [5]; 42.7% in assay [6]. Also, the growth in assay [7] is 23.2%; in assay [8], 18.8%; in assay [9] it was 71.9%; in assay [10], 36.7%; in [11], 25.9%; in [12] it was 23.5%. Further, the growth was 46.9% in [13], 24.6% in assay [14], 42.9% in [15] and 31.9% in [16].

Take `COc1cc2c(-c3nc4cc(Cl)c(F)cc4s3)cc(=O)oc2c(C)c1OC`: the growth in assay [1] is -22.6% (active); in assay [2], -50.4% (active); in assay [3] it was -63.5% (active); in [4], -81.5% (active); in assay [5], -89% (active); in assay [6], -77.6% (active). In addition, the growth in [7] was -35.2% (active); in assay [8] it was -39.1% (active); in assay [9], -80% (active); in assay [10], -90.3% (active); in assay [11] it was 34.7%; in assay [12], -92.3% (active). The growth in assay [13] is 19.2%; in assay [14] it was -84.2% (active); in assay [17] it was -73.5% (active); in [15] it was -28.6% (active); in [16] it was -82.2% (active).

As to `O=C(Nc1nc2ccccc2s1)c1cc(-c2ccc(F)cc2)n2nc(-c3ccccc3)cc2n1`, the growth is 59.1% in assay [1]; 64.6% in assay [2]; 121% in assay [18]; 40.3% in assay [4]; 63.8% in assay [5]; 69% in [6]. The growth was 79.2% in [7]; 53.7% in assay [8]; 74.5% in assay [9]; 38.4% in assay [10]; 71.3% in [11]; 18.2% in assay [12]. For the same compound, the growth in [13] is 56.9%; in assay [14], 72.6%; in [19] it was 70.6%; in [17], 45.6%; in [15], 85.4%.

For `COc1cc(/C=C/C(=O)c2c(-c3ccc(F)cc3)nc3sc(C)nn23)cc(OC)c1OC`, the growth is 2.54% (active) in assay [1]; 7.91% (active) in assay [2]; 16.6% in assay [3]; 49.6% in [4]; 21.2% in [5]; 46.6% in [6]. Further, the growth in assay [7] was 34.9%; in [8] it was 15.9%; in assay [9] it was 6.07% (active); in [10], 10.2%; in assay [11] it was 84.9%; in [12], 21.3%. Also, the growth in assay [13] is 59.9%; in [14], 27.1%; in [17] it was -19.7% (active); in assay [15] it was 65.7%; in [16] it was -26.5% (active).

Consider `Clc1ccccc1[C@@H]1C[C@@H]2Cc3cc(Br)c4ccccc4c3N1O2`, for which the growth in assay [1] is 10%; in assay [2], 39%; in assay [18], 39.3%; in assay [3], 46.1%; in assay [4] it was 24.6%; in assay [5] it was 6.71% (active). Further, the growth is 47.4% in assay [6]; 20.8% in [7]; 35.7% in assay [8]; 4.57% (active) in assay [10]; 38.2% in [11]; 34.4% in assay [12]. The growth is 30.2% in [14], 24.4% in [19] and 47.5% in assay [15].

On to `COc1ccc2nc(NC(=O)c3cc(-c4ccc(F)cc4)n4nc(-c5ccccc5)cc4n3)sc2c1`, for which the growth is 93.5% in [1]; 72.8% in assay [2]; 118% in [18]; 61.6% in [4]; 66.6% in assay [5]; 80% in assay [6]. Also, the growth in assay [7] is 81.9%; in assay [9], 92.5%; in assay [10] it was 80.4%; in [11], 83.3%; in assay [12], 64.2%; in assay [13], 63.7%. Besides, the growth is 55.5% in [14], 67.9% in [19], 67.9% in [17] and 73.1% in assay [15].

For `Cn1cc(-c2nc(-c3c[nH]c4ncc(F)cc34)cs2)c2cccnc21`, the growth in assay [20] was 101%; in assay [2], 68.8%; in [18] it was 98.3%; in assay [3], 116%; in assay [4] it was 107%; in assay [5] it was 113%. Moreover, the growth in assay [6] is 119%; in assay [7], 86.6%; in [8], 97.1%; in assay [9], 112%; in assay [10], 101%; in assay [11] it was 108%. The growth in assay [12] was 98.6%; in [13], 104%; in [14], 97.9%; in assay [19] it was 89.1%; in assay [17] it was 98%; in [15], 111%. Also, the growth in assay [16] is 120%.

`COc1ccc(/C=C/C(=O)Nc2cccnc2Nc2ccc(F)cc2)cc1`: the growth in assay [20] is 122%; in assay [2], 91.7%; in [18], 102%; in assay [3], 112%; in [4] it was 87.9%; in [5], 93.7%. The growth is 97.9% in [6]; 103% in [7]; 102% in assay [8]; 109% in assay [9]; 97.3% in assay [10]; 87.9% in assay [11]. Also, the growth in assay [12] is 93.4%; in [14], 87.2%; in assay [19], 86.6%; in [17] it was 98.9%; in assay [15], 98.6%; in assay [16] it was 120%.

As for `COc1cc(/C=C/C(=O)Nc2cccnc2Nc2cc(OC)c(OC)c(OC)c2)cc(OC)c1OC`, the growth in assay [20] is 107%; in [2], 90.7%; in assay [18], 108%; in assay [3] it was 105%; in [4], 92.8%; in assay [5], 98.1%. For the same compound, the growth is 93.4% in [6]; 100% in assay [7]; 97.3% in [8]; 94.3% in [9]; 82.1% in assay [10]; 96.5% in assay [11]. Moreover, the growth in assay [12] is 91.3%; in assay [14], 93.6%; in assay [19], 84.4%; in assay [17], 101%; in assay [15], 103%; in assay [16], 96.4%.

(Values after PubChem BioAssay (NCI).)
